Data: article PMC5836133, “The intracellular immune receptor Rx1 regulates the DNA-binding activity of a Golden2-like transcription factor”
Whole data set: some 16,000 sequences, median “e-score” near -0.044, cut for the highest 2% near 0.38. The full list was thinned out, with the highest values kept by preference.

Biological target: T1, GST-NbGlk1(82-244) (Nicotiana benthamiana)
T1 chain: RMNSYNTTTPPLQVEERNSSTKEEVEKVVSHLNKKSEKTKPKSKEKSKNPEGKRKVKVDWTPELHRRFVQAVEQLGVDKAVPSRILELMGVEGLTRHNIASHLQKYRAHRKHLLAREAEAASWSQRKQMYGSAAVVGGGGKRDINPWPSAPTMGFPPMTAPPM
Assay: protein-binding microarray; NbGlk1 is a Golden2-like transcription factor of Nicotiana benthamiana; high values mean tight binding
Conditions: protein: recombinant; tags: GST (pTH6838); dsDNA, one strand shown

| Sequence | binding signal |
| --- | --- |
| AATCCAGT | 0.398 ± 0.00993 E-score |
| AGAGAATA | 0.243 ± 0.0561 E-score |
| ATCTGAGC | 0.219 ± 0.0796 E-score |
| ATCTTATC | 0.288 ± 0.0568 E-score |
| AATCACCA | 0.26 ± 0.00706 E-score |
| AATCCACA | 0.419 ± 0.00571 E-score |
| AATTTAGA | 0.251 ± 0.0537 E-score |
| ATCCAGGA | 0.328 ± 0.0422 E-score |
| AATCCCAC | 0.318 ± 0.0378 E-score |
| ATCTAGAG | 0.238 ± 0.0882 E-score |
| ATCTGCAA | 0.317 ± 0.0136 E-score |
| AAGGATTC | 0.3738 ± 0.00237 E-score |
| AATCTGGG | 0.428 ± 0.0442 E-score |
| CAAATTTC | 0.232 ± 0.00396 E-score |
| ACAATATA | 0.206 ± 0.0382 E-score |
| ATCCAGCC | 0.215 ± 0.0455 E-score |
| ATCTAAAA | 0.244 ± 0.06 E-score |
| ATCTCATG | 0.3181 ± 0.000641 E-score |
| ATACTCCA | 0.208 ± 0.0394 E-score |
| ATATCGGC | 0.354 ± 0.0162 E-score |
| ATCGGATC | 0.275 ± 0.0422 E-score |
| CAATCGTA | 0.235 ± 0.0447 E-score |
| ATTCCCTA | 0.3669 ± 0.00312 E-score |
| ACGGGAAT | 0.324 ± 0.00778 E-score |
| AAATCTGG | 0.466 ± 0.00695 E-score |

| Sequence | binding signal |
| --- | --- |
| ACAATCCG | 0.334 ± 0.019 E-score |
| CAAATATG | 0.212 ± 0.061 E-score |
| AATATCCT | 0.389 ± 0.005 E-score |
| ATTCGAAT | 0.221 ± 0.203 E-score |
| CAAATCCA | 0.3792 ± 0.00132 E-score |
| AGAATCAC | 0.373 ± 0.0542 E-score |
| AGAGATCT | 0.411 ± 0.0152 E-score |
| ACTGTGAT | 0.208 ± 0.0601 E-score |
| ATGGAAAT | 0.335 ± 0.0407 E-score |
| AAATCACG | 0.381 ± 0.0177 E-score |
| AATCAACG | 0.247 ± 0.00961 E-score |
| ATTTCTAC | 0.285 ± 0.0555 E-score |
| AGGATTCG | 0.352 ± 0.0252 E-score |
| AGTAAAAT | 0.292 ± 0.0131 E-score |
| AGAATCCC | 0.433 ± 0.00879 E-score |
| AATCCTGA | 0.399 ± 0.0138 E-score |
| AAAAGAAT | 0.267 ± 0.0274 E-score |
| ATACGCAA | 0.311 ± 0.105 E-score |
| AATCTACT | 0.406 ± 0.0108 E-score |
| ATCTCACG | 0.2 ± 0.0565 E-score |
| AATCAGCG | 0.312 ± 0.0496 E-score |
| CACGTATC | 0.216 ± 0.0457 E-score |
| AATAGATC | 0.247 ± 0.0558 E-score |
| ATCTTAGC | 0.246 ± 0.0788 E-score |
| AATCGATT | 0.353 ± 0.0155 E-score |

| Sequence | binding signal |
| --- | --- |
| ACGGATAT | 0.381 ± 0.03 E-score |
| CAAAATCG | 0.386 ± 0.0304 E-score |
| AAGAAAAT | 0.34 ± 0.023 E-score |
| ACGCTGAT | 0.235 ± 0.108 E-score |
| ACCAAAAT | 0.245 ± 0.0514 E-score |
| ATTTTGGG | 0.2605 ± 0.000343 E-score |
| ATTCTGTA | 0.271 ± 0.104 E-score |
| AGGATTGC | 0.45 ± 0.0104 E-score |
| ATCTCTAA | 0.216 ± 0.0218 E-score |
| AAATCCTT | 0.392 ± 0.0185 E-score |
| CAGATTAC | 0.47655 ± 0.000118 E-score |
| ATATCCTC | 0.402 ± 0.00645 E-score |
| AGGATCCG | 0.26 ± 0.0521 E-score |
| AGATCTTC | 0.428 ± 0.0156 E-score |
| AATCCCGA | 0.358 ± 0.0612 E-score |
| ACCAAATC | 0.406 ± 0.00414 E-score |
| AGATCTGG | 0.364 ± 0.0182 E-score |
| CAGAATCA | 0.373 ± 0.00814 E-score |
| AATCAATA | 0.274 ± 0.0307 E-score |
| CAAGATTC | 0.406 ± 0.00476 E-score |
| AGAAATCT | 0.465 ± 0.00635 E-score |
| AGGGGAAT | 0.32 ± 0.0496 E-score |
| AAGCGGAT | 0.227 ± 0.0367 E-score |
| AACGATAT | 0.29 ± 0.015 E-score |
| AAAATCAC | 0.36 ± 0.0307 E-score |

| Sequence | binding signal |
| --- | --- |
| ATATTCTG | 0.342 ± 0.04 E-score |
| ACAAATCG | 0.297 ± 0.0369 E-score |
| ATCTTAGA | 0.243 ± 0.155 E-score |
| AATATGAT | 0.222 ± 0.00614 E-score |
| ATCGGAAA | 0.25 ± 0.0729 E-score |
| ACTGATAC | 0.204 ± 0.0454 E-score |
| AAATTCGG | 0.227 ± 0.0723 E-score |
| ACAGAATC | 0.45398 ± 0.00026 E-score |
| AAATCCCG | 0.435 ± 0.00616 E-score |
| AATAATCT | 0.276 ± 0.0304 E-score |
| AATCTTTG | 0.378 ± 0.0158 E-score |
| ACAATCTA | 0.3803 ± 0.00317 E-score |
| AATCAATT | 0.213 ± 0.116 E-score |
| ATTTGCGA | 0.294 ± 0.051 E-score |
| AAATTTCG | 0.332 ± 0.0714 E-score |
| ATCTCGTG | 0.357 ± 0.0779 E-score |
| AATCTAAG | 0.402 ± 0.0258 E-score |
| ACGATTAC | 0.407 ± 0.0433 E-score |
| AAAATCAA | 0.334 ± 0.0377 E-score |
| ATATCGGG | 0.343 ± 0.0169 E-score |
| AGGCGATC | 0.3174 ± 0.0029 E-score |
| AATCAGTA | 0.268 ± 0.0701 E-score |
| AACAAGAT | 0.228 ± 0.0325 E-score |
| AATATATA | 0.27 ± 0.0135 E-score |
| AAAATCGA | 0.381 ± 0.0174 E-score |

| Sequence | binding signal |
| --- | --- |
| ATCGCACC | 0.247 ± 0.126 E-score |
| ATCCACTA | 0.247 ± 0.0967 E-score |
| ACAGATCC | 0.234 ± 0.05 E-score |
| AAGGATCT | 0.335 ± 0.00404 E-score |
| ATTTAGAA | 0.279 ± 0.0333 E-score |
| ACGATCTC | 0.295 ± 0.0231 E-score |
| ATACGTTA | 0.277 ± 0.00931 E-score |
| CAGATACG | 0.391 ± 0.0206 E-score |
| CAATCGCG | 0.2571 ± 0.00241 E-score |
| ATTTGGTG | 0.213 ± 0.0582 E-score |
| AGTCAGAT | 0.208 ± 0.0487 E-score |
| ACGAGATA | 0.2747 ± 0.00202 E-score |
| ATTACCAC | 0.255 ± 0.0899 E-score |
| ATATCCAG | 0.3945 ± 0.00384 E-score |
| AGATTTCC | 0.4969 ± 0.000664 E-score |
| ATATTCCC | 0.393 ± 0.0225 E-score |
| ATTCGTAA | 0.208 ± 0.00392 E-score |
| AATCTGAA | 0.444 ± 0.0239 E-score |
| ATTCGCTG | 0.298 ± 0.0414 E-score |
| AGAGATTC | 0.434 ± 0.028 E-score |
| AGATCGCT | 0.346 ± 0.00634 E-score |
| AGAATATG | 0.253 ± 0.0505 E-score |
| AGTATTTG | 0.208 ± 0.054 E-score |
| ATTCGCCA | 0.278 ± 0.00941 E-score |
| ATTGCGTA | 0.367 ± 0.0361 E-score |

| Sequence | binding signal |
| --- | --- |
| ATCATGAA | 0.215 ± 0.0159 E-score |
| ATATTGCA | 0.225 ± 0.111 E-score |
| ATCAAATC | 0.36 ± 0.00877 E-score |
| ACGCGGAT | 0.235 ± 0.023 E-score |
| ATCTCTAG | 0.294 ± 0.0244 E-score |
| ATTATCCG | 0.279 ± 0.01 E-score |
| ACTAATAT | 0.2093 ± 0.00102 E-score |
| ATCCCAGA | 0.276 ± 0.00637 E-score |
| ATCTCATA | 0.291 ± 0.0411 E-score |
| AAATCGCT | 0.295 ± 0.0508 E-score |
| ATCTGATA | 0.345 ± 0.00479 E-score |
| AATCCCTA | 0.281 ± 0.0127 E-score |
| ACCGGATA | 0.262 ± 0.0765 E-score |
| ATTCCACG | 0.222 ± 0.06 E-score |
| ATCTCTTA | 0.337 ± 0.015 E-score |
| AAATTGCG | 0.262 ± 0.0556 E-score |
| CAATCCAC | 0.328 ± 0.0614 E-score |
| ATGAAAAT | 0.321 ± 0.0714 E-score |
| AACACAAT | 0.213 ± 0.0479 E-score |
| AGCGATTC | 0.253 ± 0.0595 E-score |
| ACGCAATA | 0.2818 ± 0.000398 E-score |
| CAATATCA | 0.299 ± 0.00874 E-score |
| AAAGTGAT | 0.217 ± 0.169 E-score |
| AATCTTAT | 0.377 ± 0.038 E-score |
| AGATCCCG | 0.32 ± 0.0375 E-score |

| Sequence | binding signal |
| --- | --- |
| AAATATCG | 0.375 ± 0.0121 E-score |
| AATCAAGC | 0.22 ± 0.0411 E-score |
| AAATATGG | 0.272 ± 0.0577 E-score |
| ATTCCTAA | 0.236 ± 0.0111 E-score |
| ATTGCACC | 0.222 ± 0.00533 E-score |
| ATCCATTG | 0.253 ± 0.0582 E-score |
| CAATCCAG | 0.291 ± 0.00762 E-score |
| ATCGCGAC | 0.287 ± 0.126 E-score |
| AATCGTGC | 0.299 ± 0.027 E-score |
| AATCTGAC | 0.417 ± 0.0317 E-score |
| ATTCGCGA | 0.318 ± 0.058 E-score |
| ACAATCGA | 0.201 ± 0.0349 E-score |
| CAAGATCG | 0.284 ± 0.0247 E-score |
| ATTTCCTA | 0.358 ± 0.0333 E-score |
| ATTCTTCC | 0.221 ± 0.0993 E-score |
| AATCAGAT | 0.341 ± 0.0502 E-score |
| ACAGATTA | 0.362 ± 0.0124 E-score |
| ATTCTCAC | 0.299 ± 0.0167 E-score |
| AGATACGA | 0.332 ± 0.0469 E-score |
| CAAATTCA | 0.203 ± 0.0475 E-score |
| AAAGGAAT | 0.27 ± 0.0558 E-score |
| AAATCATA | 0.343 ± 0.0134 E-score |
| ATCGCGGC | 0.208 ± 0.0886 E-score |
